The values below come from PubChem BioAssay (NCATS).

“And” between values parts separate entries of the source, which are not always exact repeats. Equal values may be shown once. Results filed as inconclusive are left out. Where a call stands in place of a potency, no number is given. Some compounds were tested as several samples or in several runs, with calls that do not always agree. The source made the active and inactive calls. The call rests on the fitted dose curve; in most records, active means well fitted inhibition curve with a large enough effect; inconclusive means small, poorly fitted or top-dose-only effect; inactive means flat fitted curve, though single readings scatter. Non-standard residues stand in square brackets, D forms with d. Residues, ends and D or L forms follow the SMILES beside them. Peptide text beside a SMILES is read from it. *: point of attachment. Sta = CC(C)C[C@H](N)[C@@H](O)CC(=O)O; Isovaleryl = CC(C)CC(=O)*
Potency means the concentration at half of the fitted maximal effect.

The experiment is described as follows: P-glycoprotein substrates identified in KB-8-5-11 adenocarcinoma cell line, qHTS therapeutic library screen (AID 1346987). Further: nearly all actives have a fitted effect of over 65% in size. The settings on record: KB-8-5-11 (P-gp overexpressing) viability, CellTiter-Glo, 72 h; series mostly up to 44.5 µM; activity change, negative = cytotoxicity: at the top concentration. Put shortly: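 Luminescence from CellTiter-Glo, read 5 min after addition, quantified survival of KB-8-5-11 (P-gp-overexpressing) cells exposed to compounds for 72 h. AC50 was derived from concentration-response curves.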
On to `CC1Cc2ccccc2N1NC(=O)c1ccc(Cl)c(S(N)(=O)=O)c1` (centres undefined), for which the Potency entry was “inactive”.

In the case of `CC1=C(C)C(=O)C(C(CCCCCC(=O)O)c2ccccc2)=C(C)C1=O` (centres undefined), the “activity change, negative = cytotoxicity” value is -15.2% (inactive).

For `Cc1nc(-c2ccc(OCC(C)C)c(C#N)c2)sc1C(=O)O`, the call was inactive.

With `CCOC(=O)C1=C[C@@H](OC(CC)CC)[C@H](NC(C)=O)[C@@H](N)C1`, the Potency result is “inactive”.

With `COC1=C(OC)C(=O)C(CCCCCCCCCCO)=C(C)C1=O`, the “activity change, negative = cytotoxicity” value is -6.75% (inactive).

On to `C=CCc1cc(OC)c(O)c(C(=O)NCCO)c1`, for which the Potency entry was “inactive”.

With `CN(C)c1ccc(O)c2c1C[C@H]1C[C@H]3[C@H](N(C)C)C(=O)C(C(N)=O)=C(O)[C@@]3(O)C(=O)C1=C2O`, the Potency result was “inactive”.

As for `Cc1nc2n(c(=O)c1CCN1CCC(c3noc4cc(F)ccc34)CC1)CCCC2`, the Potency entry was “inactive and 8.2 µM (active)”.

With `CC(C)CC(=O)N[C@H](C(=O)N[C@H](C(=O)N[C@@H](CC(C)C)[C@@H](O)CC(=O)N[C@@H](C)C(=O)N[C@@H](CC(C)C)[C@@H](O)CC(=O)O)C(C)C)C(C)C` (Isovaleryl-VV[Sta]A[Sta]-OH), the Potency entry is “inactive”.

Consider `CN1C(C(=O)Nc2ccccn2)=C(O)c2sccc2S1(=O)=O`, for which the Potency entry was “inactive”.

`Nc1cc(C(Cl)=C(Cl)Cl)c(S(N)(=O)=O)cc1S(N)(=O)=O`: the Potency entry was “inactive”.

For `Cc1cc2cc3c(C)cc(=O)oc3c(C)c2o1`, the Potency entry was “inactive”.

Take `O=C(NCCO[N+](=O)[O-])c1cccnc1`: the outcome was inactive.

With `CCOC(=O)c1c(C)n(C)c2ccc(O)cc12`, the Potency entry is “inactive”.

In the case of `Cn1c(NCCN(CCO)CCCc2ccc([N+](=O)[O-])cc2)cc(=O)n(C)c1=O`, the Potency entry is “inactive”.

On to `CN(c1nccc(=O)[nH]1)C1CCN(c2nc3ccccc3n2Cc2ccc(F)cc2)CC1`, for which the Potency entry is “inactive”.

Take `CN(C)CCc1c[nH]c2ccc(Cn3cncn3)cc12`: the Potency entry is “inactive”.

Regarding `Cc1cc(C2CCCCC2)n(O)c(=O)c1`, the Potency was 5.8 µM (active).

With `CCCc1cc(=O)[nH]c(=S)[nH]1`, the Potency result was “inactive”.

Take `CN(C)C(=O)COC(=O)Cc1ccc(OC(=O)c2ccc(N=C(N)N)cc2)cc1`: the Potency result is “inactive”.

For the compound `O=C(O)c1cn(-c2ccc(F)cc2)c2cc(N3CCNCC3)c(F)cc2c1=O`, the Potency result is “inactive”.

As to `COc1ccc(C2(C#N)CCC(C(=O)O)CC2)cc1OC1CCCC1` (centres undefined), the Potency result is “inactive”.

In the case of `COC(=O)[C@H](Cc1ccccc1)NC(=O)[C@@H](N)CC(=O)O` (H-Asp-Phe-OMe), the Potency entry was “inactive”.

Regarding `Cc1cc2c(s1)Nc1ccccc1N=C2N1CCN(C)CC1`, the Potency result is “inactive”.

Turning to `Nc1ccc(S(N)(=O)=O)cc1`, the Potency entry was “inactive”.

In the case of `CC(S)C(=O)NCC(=O)O` (centres undefined), the “activity change, negative = cytotoxicity” value is 7.59% (inactive).

For the compound `C[C@H](Cn1cnc2c(N)ncnc21)OCP(=O)(O)O`, the “activity change, negative = cytotoxicity” value was 5.85% (inactive).

On to `N=C(N=C(N)N)N1CCOCC1`, for which the Potency result was “inactive”.

Consider `Cc1nc(Nc2ncc(C(=O)Nc3c(C)cccc3Cl)s2)cc(N2CCN(CCO)CC2)n1`, for which the Potency result is “inactive”.

Consider `Cc1c(C(=O)NN2CCCCC2)nn(-c2ccc(Cl)cc2Cl)c1-c1ccc(Cl)cc1`, for which the Potency was 20.6 µM (active).

Turning to `CC(C)(S)[C@@H](N)C(=O)O`, the Potency entry is “inactive”.

On to `CC(C)[C@H](N)C(=O)OCCOCn1cnc2c(=O)[nH]c(N)nc21`, for which the Potency entry is “inactive”.

On to `Cc1ccc(C)c(OCCCC(C)(C)C(=O)O)c1`, for which the Potency result was “inactive”.

For the compound `CCCS(=O)c1ccc2nc(NC(=O)OC)[nH]c2c1` (centres undefined), the Potency is 20.9 µM (active) and 13 µM (active).

As to `CCC(C)(Oc1ccc(C2(c3ccc(OC(C)(CC)C(=O)O)cc3)CCCCC2)cc1)C(=O)O` (centres undefined), the Potency result was “inactive”.

Turning to `O=C(OC1C[C@H]2CC[C@@H](C1)[N+]21CCCC1)C(O)(c1ccccc1)c1ccccc1` (some centres undefined), the Potency entry is “inactive”.

For the compound `Clc1ccc(C(Cn2ccnc2)OCc2ccsc2Cl)c(Cl)c1` (centres undefined), the Potency is 18.4 µM (active).

Consider `CC1(C)CCC(C)(C)c2cc(NC(=O)c3ccc(C(=O)O)cc3)ccc21`, for which the “activity change, negative = cytotoxicity” value is 2.44% (inactive).

In the case of `CCCCCCCCOc1ccccc1C(=O)Nc1ccc(C(=O)OCC[N+](C)(CC)CC)cc1`, the “activity change, negative = cytotoxicity” value was -13.3% (inactive).
